From PubChem BioAssay (NCI)
Compounds without any hit were thinned out: in the full panel of roughly 79,000, 15% have a hit. Unmarked numbers belong to inactive results. Calls of active or inactive are those of the source. Rule as the data show it: active = growth inhibition above about 70%; inactive = the rest.

Columns and labels:
[1] = NCI Yeast Anticancer Drug Screen. Data for the rad52 strain (AID 147);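 also: 0% = growth of vehicle-treated control cultures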; details: S. cerevisiae rad52 mutant growth inhibition, active compounds read high
Method in brief: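 Yeast strain carrying a DNA damage repair alteration was exposed to test compounds. Growth inhibition was measured relative to vehicle-treated controls.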

[2] = NCI Yeast Anticancer Drug Screen. Data for the wt1 strain (AID 149);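 also: 0% = growth of vehicle-treated wt1 cultures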; details: S. cerevisiae wt1 strain (SPY 50644) growth inhibition, active compounds read high
Method in brief: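 Each compound is tested on wt1 yeast and the loss of growth versus vehicle gives the inhibition value.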

[3] = NCI Yeast Anticancer Drug Screen. Data for the rad50EPP+ strain (AID 151);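 also: 0% = growth of vehicle-treated control cultures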; details: S. cerevisiae rad50 mutant strain, active compounds read high
Method in brief: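 Yeast strain carrying rad50 alteration (rad50EPP+) exposed to compounds; growth inhibition measured relative to vehicle-treated controls.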

[4] = NCI Yeast Anticancer Drug Screen. Data for the mgt1 strain (AID 153); details: S. cerevisiae mgt1 mutant growth inhibition, active compounds read high
Method in brief: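 Yeast mgt1 strain (DNA repair/cell-cycle alteration panel) exposed to compounds; growth inhibition measured relative to vehicle-treated controls.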

[5] = NCI Yeast Anticancer Drug Screen. Data for the rad50 strain (AID 155);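 also: 0% = growth of vehicle-only cultures of the same strain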; details: S. cerevisiae rad50 strain growth inhibition, active compounds read high
Method in brief: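 Vehicle-treated cultures provide the reference for the growth inhibition reported for compound-exposed, repair-deficient yeast.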

[6] = NCI Yeast Anticancer Drug Screen. Data for the mec2-1 strain (AID 157); details: S. cerevisiae mec2-1 strain, active compounds read high
Method in brief: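 mec2-1 yeast strain, carrying an alteration in DNA damage repair or cell cycle control, was exposed to compounds; growth inhibition was measured relative to vehicle-treated controls.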

[7] = NCI Yeast Anticancer Drug Screen. Data for the rad14 strain (AID 159);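 also: 0% = growth of vehicle-treated control cultures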; details: S. cerevisiae rad14 strain growth inhibition, active compounds read high
Method in brief: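 Inhibition of growth is reported for a repair-deficient yeast mutant following compound treatment, calculated relative to cultures that received vehicle.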

[8] = NCI Yeast Anticancer Drug Screen. Data for the sgs1 mgt1 strain (AID 161);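 also: 0% = growth of cultures given vehicle only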; details: S. cerevisiae sgs1 mgt1 strain, active compounds read high
Method in brief: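 This yeast growth screen uses a strain with defined DNA-repair lesions; compound-treated growth is compared with vehicle-treated growth.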

[9] = NCI Yeast Anticancer Drug Screen. Data for the CLN2oe strain (AID 163);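 also: 0% = growth of vehicle-only control cultures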; details: S. cerevisiae CLN2oe strain, active compounds read high
Method in brief: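 Yeast cells carrying a defined cell-cycle control alteration were exposed to test compounds. Growth inhibition was scored against vehicle-treated control cultures.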

[10] = NCI Yeast Anticancer Drug Screen. Data for the cln2 rad14 strain (AID 165);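 also: 0% = growth equal to vehicle treated cultures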; details: S. cerevisiae cln2 rad14 strain, active compounds read high
Method in brief: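 Yeast carrying cln2 and rad14 alterations (cell cycle control and DNA damage repair) were exposed to compounds. Growth inhibition was measured against vehicle-treated controls.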

[11] = NCI Yeast Anticancer Drug Screen. Data for the bub3 strain (AID 167); details: S. cerevisiae bub3 mutant strain, active compounds read high
Method in brief: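 Mutant yeast screening strain plus compound; vehicle-treated cultures serve as the 0% inhibition reference.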

[12] = NCI Yeast Anticancer Drug Screen. Data for the wt2 strain (AID 169); details: S. cerevisiae wt2 strain growth inhibition, active compounds read high
Method in brief: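 Yeast cells were exposed to test compounds, and growth inhibition was measured relative to vehicle-treated controls.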

[13] = NCI Yeast Anticancer Drug Screen. Data for the mlh1 strain (AID 171);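 also: 0% = growth of vehicle-treated control cultures of the same strain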; details: S. cerevisiae mlh1 strain growth inhibition, active compounds read high
Method in brief: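 Yeast carrying a defined genetic alteration in DNA damage repair or cell cycle control were exposed to test compounds. Growth inhibition was measured relative to vehicle-treated controls.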

[14] = NCI Yeast Anticancer Drug Screen. Data for the sgs1 strain (AID 173);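 also: 0% = growth of vehicle-only control cultures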; details: S. cerevisiae sgs1 mutant, active compounds read high
Method in brief: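 Yeast mutant strains carrying defined defects in DNA damage repair or cell cycle control were exposed to test compounds. Growth inhibition was scored against vehicle-treated controls.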

[15] = NCI Yeast Anticancer Drug Screen. Data for the mlh1 rad18 strain (AID 175); details: S. cerevisiae mlh1 rad18 strain growth inhibition, active compounds read high
Method in brief: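 Growth inhibition of the yeast strain was measured after compound exposure and expressed relative to vehicle-treated controls. The strain carries defined defects in DNA damage repair.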

[16] = at 5.0 µM (retest, dose inferred, filed as 0.5)
[17] = at 50.0 µM (retest, dose inferred, filed as 5.0)

SMILES: O=C1c2cc([N+](=O)[O-])ccc2-c2cccc(F)c21
- growth inhibition ([1]; at 1.2 µM): 14%
- growth inhibition ([1]; at 3.7 µM): 31%
- growth inhibition ([1]; at 11.0 µM): 57%
- growth inhibition ([1]; at 33.0 µM): 82% (active)
- growth inhibition ([1]; at 100.0 µM): 87% (active)
- growth inhibition ([2]; at 1.2 µM): -1%
- growth inhibition ([2]; at 3.7 µM): -2%
- growth inhibition ([2]; at 11.0 µM): 8%
- growth inhibition ([2]; at 33.0 µM): 10%
- growth inhibition ([2]; at 100.0 µM): 20%
- growth inhibition ([3]; at 1.2 µM): 9%
- growth inhibition ([3]; at 3.7 µM): 27%
- growth inhibition ([3]; at 11.0 µM): 49%
- growth inhibition ([3]; at 33.0 µM): 69%
- growth inhibition ([3]; at 100.0 µM): 75% (active)
- growth inhibition ([4]; at 1.2 µM): 1%
- growth inhibition ([4]; at 3.7 µM): -5%
- growth inhibition ([4]; at 11.0 µM): 12%
- growth inhibition ([4]; at 33.0 µM): 20%
- growth inhibition ([4]; at 100.0 µM): 28%
- growth inhibition ([5]; at 1.2 µM): 12%
- growth inhibition ([5]; at 3.7 µM): 32%
- growth inhibition [5, 16]: 7%
- growth inhibition ([5]; at 11.0 µM): 61%
- growth inhibition ([5]; at 33.0 µM): 84% (active)
- growth inhibition [5, 17]: 60%
- growth inhibition ([5]; at 50.0 µM): 91.9% (active)
- growth inhibition ([5]; at 100.0 µM): 83% (active)
- growth inhibition ([6]; at 1.2 µM): 0%
- growth inhibition ([6]; at 3.7 µM): 3%
- growth inhibition [6, 16]: 1%
- growth inhibition ([6]; at 11.0 µM): 13%
- growth inhibition ([6]; at 33.0 µM): 23%
- growth inhibition [6, 17]: 7%
- growth inhibition ([6]; at 50.0 µM): 59.7%
- growth inhibition ([6]; at 100.0 µM): 41%
- growth inhibition ([7]; at 1.2 µM): 5%
- growth inhibition ([7]; at 3.7 µM): 11%
- growth inhibition ([7]; at 11.0 µM): 26%
- growth inhibition ([7]; at 33.0 µM): 42%
- growth inhibition ([7]; at 100.0 µM): 61%
- growth inhibition [8, 16]: 12%
- growth inhibition [8, 17]: 41%
- growth inhibition ([8]; at 50.0 µM): 67.3%
- growth inhibition ([9]; at 1.2 µM): -2%
- growth inhibition ([9]; at 3.7 µM): 0%
- growth inhibition ([9]; at 11.0 µM): 6%
- growth inhibition ([9]; at 33.0 µM): 15%
- growth inhibition ([9]; at 100.0 µM): 22%
- growth inhibition [10, 16]: 18%
- growth inhibition [10, 17]: 30%
- growth inhibition ([10]; at 50.0 µM): 54.9%
- growth inhibition ([11]; at 1.2 µM): -4%
- growth inhibition ([11]; at 3.7 µM): -7%
- growth inhibition [11, 16]: 1%
- growth inhibition ([11]; at 11.0 µM): 8%
- growth inhibition ([11]; at 33.0 µM): 16%
- growth inhibition [11, 17]: 8%
- growth inhibition ([11]; at 50.0 µM): 33.1%
- growth inhibition ([11]; at 100.0 µM): 25%
- growth inhibition ([12]; at 1.2 µM): -1%
- growth inhibition ([12]; at 3.7 µM): 3%
- growth inhibition ([12]; at 11.0 µM): 4%
- growth inhibition ([12]; at 33.0 µM): 17%
- growth inhibition ([12]; at 100.0 µM): 46%
- growth inhibition ([13]; at 1.2 µM): -3%
- growth inhibition ([13]; at 3.7 µM): 5%
- growth inhibition ([13]; at 11.0 µM): 13%
- growth inhibition ([13]; at 33.0 µM): 22%
- growth inhibition ([13]; at 100.0 µM): 44%
- growth inhibition ([14]; at 1.2 µM): 3%
- growth inhibition ([14]; at 3.7 µM): 10%
- growth inhibition ([14]; at 11.0 µM): 21%
- growth inhibition ([14]; at 33.0 µM): 34%
- growth inhibition ([14]; at 100.0 µM): 52%
- growth inhibition [15, 16]: 9%
- growth inhibition [15, 17]: 64%
- growth inhibition ([15]; at 50.0 µM): 82.5% (active)
